# Measurements as given in PubChem BioAssay (NCATS).
# Results filed as inconclusive are left out. Entries that show only a call come without a potency. Calls of active or inactive are those of the source. Calls follow the shape of the dose curve; as a rule, active = well fitted curve in the direction sought with a large enough effect; inconclusive = small, poorly fitted or top-dose-only effect, or another doubt; inactive = no such curve, though single readings can be large; an effect the other way counts as inactive or inconclusive. Where a SMILES comes first, the peptide text is derived from it. [ ]: non-standard residue; d: D form. pGlu = O=C1CC[C@@H](C(=O)O)N1
# Molecular target: Protein phosphatase 1D (Homo sapiens) (UniProt O15297)
# Sequence (O15297 whole entry, looked up): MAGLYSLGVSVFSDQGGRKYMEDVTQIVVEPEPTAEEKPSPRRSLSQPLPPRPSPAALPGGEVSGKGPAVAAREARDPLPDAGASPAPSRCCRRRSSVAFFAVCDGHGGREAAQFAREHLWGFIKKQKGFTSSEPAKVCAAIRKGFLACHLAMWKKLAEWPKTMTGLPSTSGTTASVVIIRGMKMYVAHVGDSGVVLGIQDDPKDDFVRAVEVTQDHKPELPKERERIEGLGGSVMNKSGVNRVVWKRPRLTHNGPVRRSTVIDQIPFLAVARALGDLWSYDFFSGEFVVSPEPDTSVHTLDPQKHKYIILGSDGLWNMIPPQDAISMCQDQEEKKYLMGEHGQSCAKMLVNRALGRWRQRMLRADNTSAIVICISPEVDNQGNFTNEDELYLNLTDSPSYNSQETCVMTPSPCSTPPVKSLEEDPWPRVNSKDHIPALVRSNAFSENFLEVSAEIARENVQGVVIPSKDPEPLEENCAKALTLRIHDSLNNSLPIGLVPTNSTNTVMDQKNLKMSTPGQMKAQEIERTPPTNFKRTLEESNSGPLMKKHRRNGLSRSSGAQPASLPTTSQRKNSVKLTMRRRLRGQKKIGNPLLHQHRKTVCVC
# Assay: RapidFire Mass Spectrometry qHTS Assay for Modulators of WT P53-Induced Phosphatase 1 (WIP1) (AID 1347424);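 also: amount of dephosphorylated VEPPL-S-QETFS peptide product formed by WIP1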
# Conditions: WIP1 dephosphorylation of phosphopeptide, RapidFire MS; series mostly up to 63 µM
# Outline: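 10 nM WIP1 + cpd, 1 h RT; + 2 uM VEPPL-pS-QETFS, 5 min RT; stop 0.5% formic acid; labelled product standard 1 uM; RapidFire MS. Buffer 50 mM Tris pH 7.5, 30 mM MgCl2, 1 mM TCEP.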
row,SMILES,Potency
1,Cc1nc2n(c(=O)c1CCN1CCC(C(=O)c3ccc(F)cc3)CC1)CCS2,inactive
2,CCOC(=O)N1CCC(n2c(=O)[nH]c3cc(Cl)ccc32)CC1,inactive
3,O=C1[C@@H]2[C@H]3CC[C@H](C3)[C@@H]2C(=O)N1CCCCN1CCN(c2ncccn2)CC1,inactive
4,Cc1ncc([N+](=O)[O-])n1C,inactive
5,NS(=O)(=O)c1ccc(N2CCCCS2(=O)=O)cc1,inactive
6,CCCC(CCC)(C(=O)OCC)C(=O)OCC,inactive
7,CCC(C(=O)OCCN1CCOC(c2ccccc2)C1C)c1ccccc1 (configuration not stated),inactive
8,C=C(C)C(=O)OCC(O)CO (configuration not stated),inactive
9,CCCCOC(=O)CCCCCCCCC(=O)OCCCC,inactive
10,O=C(O)[C@@H](O)[C@H](O)[C@H](O)[C@@H](O)C(=O)O,inactive
11,Cc1ccc(C(C)OC(=O)C2(C)CCC(C(=O)O)C2(C)C)cc1 (configuration not stated),inactive
12,CC(C)(C)C(O)/C=C/c1ccc2c(c1)OCO2 (configuration not stated),inactive
13,[O-][n+]1cccc(/C(Cl)=N/OC[C@@H](O)CN2CCCCC2)c1,inactive
14,CCOc1ncc(F)c(=O)[nH]1,inactive
15,CC(NC(CCc1ccccc1)C(=O)O)C(=O)N1C(=O)N(C)CC1C(=O)O (configuration not stated),inactive
16,CN(C)CCN(Cc1ccsc1)c1ccccn1,inactive
17,CCn1ccc(NS(=O)(=O)c2ccc(N)cc2)nc1=O,inactive

# Molecular target: Protein phosphatase 1D (Homo sapiens) (UniProt O15297)
# Assay: Rhodamine-PBP qHTS Assay for Modulators of WT P53-Induced Phosphatase 1 (WIP1) (AID 1347425)
# Conditions: recombinant WIP1, Rhodamine-PBP phosphate fluorescence, real-time; series mostly up to 57.5 µM
# Outline: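 The read-out is the change in Rhodamine-PBP fluorescence (f1 - f0, ex 525/em 598 nm) as Pi is released, read each minute for 11 min. Final reaction: 5 nM WIP1, 10 uM phosphopeptide VEPPL-pS-QETFS, 10 uM Rh-PBP, 50 mM Tris-HCl pH 7.5, 30 mM MgCl2. Compound was preincubated with enzyme for 1 hour at room temperature.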
row,SMILES,outcome
1,O=C1NC(c2ccccc2)(c2ccccc2)C(=O)N1COP(=O)(O)O,inactive
2,CC(=O)N[C@@H](CO)C(=O)N[C@@H](CC(=O)O)C(=O)N[C@@H](CCCCN)C(=O)N1CCC[C@H]1C(=O)O (Ac-SDKP-OH),inactive
3,Nc1ccc(C(=O)OCC(O)CO)cc1 (configuration not stated),inactive
4,Cc1c(F)cc2c(=O)c(C(=O)O)cn3c2c1CCC3C (configuration not stated),inactive
5,CN1CCC(N(Cc2cccs2)c2ccccc2)CC1,inactive
6,Cc1nc([N+](=O)[O-])cn1-c1ccc([N+](=O)[O-])cc1,inactive
7,CC1CC(=O)NN=C1c1ccc(NCC(C)(C)NCC(O)COc2cc(Cl)ccc2C#N)cc1 (configuration not stated),inactive
8,O=C(O)Cn1cnnn1,inactive
9,CO[C@@]1(NC(=O)CSC[C@@H](N)C(=O)O)C(=O)N2C(C(=O)O)=C(CSc3nnnn3C)CS[C@@H]21,inactive
10,CCNC(=O)[C@@H]1CCCN1C(=O)[C@H](CCCN=C(N)N)NC(=O)[C@H](CC(C)C)NC(=O)CNC(=O)[C@H](Cc1ccc(O)cc1)NC(=O)[C@H](CO)NC(=O)[C@H](Cc1c[nH]c2ccccc12)NC(=O)[C@H](Cc1cnc[nH]1)NC(=O)[C@@H]1CCC(=O)N1 ([pGlu]HWSYGLRP-NHEt),inactive
11,CC(C)C(=O)OCc1cccc(OC(=O)[C@@H]2N3C(=O)[C@@H](NC(=O)Cc4ccccc4)[C@H]3SC2(C)C)c1,inactive
12,CN(C)CCN1CCN(c2cccc(Cl)c2)C1=O,inactive
13,CN=C(N)NC(=O)Nc1c(C)cccc1C,inactive
14,CN1CCCN(C(c2ccccc2)c2ccc(Cl)cc2)CC1 (configuration not stated),inactive
15,CCCCCC(=O)O[C@]1(C(C)=O)CC[C@H]2[C@@H]3CCC4=CC(=O)CC[C@]4(C)[C@H]3CC[C@@]21C,inactive
16,CC(=O)N1CCN(c2ccc(O)cc2)CC1,inactive
17,NC(=O)NC1N=C([O][Al])NC1=O (configuration not stated),inactive
18,Cc1cccc(N(C)C(=S)Oc2ccc3c(c2)C2CCC3C2)c1 (configuration not stated),inactive
19,COc1ccc(/C(C)=C/C(=O)O)c(OC)c1,inactive
20,NC(=O)C1(N2CCCCC2)CCN(CCCN2c3ccccc3CCc3ccc(Cl)cc32)CC1,inactive

row,SMILES,outcome
1,CC(C)(C)NCC(O)COc1ccccc1OCC1CCCO1 (configuration not stated),inactive
2,COC(=O)c1c(Cl)c(Cl)c(C(=O)OC)c(Cl)c1Cl,inactive
3,COC(=O)c1ccc(NC(C)=O)cc1OC,inactive
4,Cc1nc2n(c(=O)c1CCN1CCC(C(=O)c3ccc(F)cc3)CC1)CCS2,inactive
5,CCOC(=O)N1CCC(n2c(=O)[nH]c3cc(Cl)ccc32)CC1,inactive
6,O=C1[C@@H]2[C@H]3CC[C@H](C3)[C@@H]2C(=O)N1CCCCN1CCN(c2ncccn2)CC1,inactive
7,Cc1ncc([N+](=O)[O-])n1C,inactive
8,NS(=O)(=O)c1ccc(N2CCCCS2(=O)=O)cc1,inactive
9,CCCC(CCC)(C(=O)OCC)C(=O)OCC,inactive
10,CCC(C(=O)OCCN1CCOC(c2ccccc2)C1C)c1ccccc1 (configuration not stated),inactive
11,C=C(C)C(=O)OCC(O)CO (configuration not stated),inactive
12,CCCCOC(=O)CCCCCCCCC(=O)OCCCC,inactive
13,O=C(O)[C@@H](O)[C@H](O)[C@H](O)[C@@H](O)C(=O)O,inactive
14,Cc1ccc(C(C)OC(=O)C2(C)CCC(C(=O)O)C2(C)C)cc1 (configuration not stated),inactive
15,CC(C)(C)C(O)/C=C/c1ccc2c(c1)OCO2 (configuration not stated),inactive
16,[O-][n+]1cccc(/C(Cl)=N/OC[C@@H](O)CN2CCCCC2)c1,inactive
17,CCOc1ncc(F)c(=O)[nH]1,inactive
18,CC(NC(CCc1ccccc1)C(=O)O)C(=O)N1C(=O)N(C)CC1C(=O)O (configuration not stated),inactive
19,CN(C)CCN(Cc1ccsc1)c1ccccn1,inactive
20,CCn1ccc(NS(=O)(=O)c2ccc(N)cc2)nc1=O,inactive
